Values joined by “and” are separate entries in the source; they are usually repeats but may differ in a detail not shown here. Equal values may be shown once. Active and inactive are the calls of the source. How the source made its calls: active means hit-call score of the fitted dose curve at least 0.9, where 1 is the maximum; inactive means score below 0.9.
Tests used:
[1] = BSK_CASM3C_SRB: Viability Assessment in the BioMAP Diversity Plus: CASM3C Assay (AID 2283050); details: primary human coronary artery smooth muscle cells;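 further: total protein by SRB staining as cytotoxicity measure in parallel cultures; cells exposed to compound for 24 h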
[2] = read-out: Thrombomodulin, THBD (gene 7056); assay: BSK_CASM3C_Thrombomodulin: BioMAP Diversity Plus: CASM3C Assay for Thrombomodulin Biomarker Activity (AID 2283051); details: primary human coronary artery smooth muscle cells; actives raise or lower the signal;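 further: thrombomodulin protein level measured by ELISA 24 h after dosing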
[3] = read-out: Tissue Factor, F3 (gene 2152); assay: BSK_CASM3C_TissueFactor: BioMAP Diversity Plus: CASM3C Assay for Tissue Factor Biomarker Activity (AID 2283052); details: primary human coronary artery smooth muscle cells; actives raise or lower the signal;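 further: cell surface tissue factor protein level read by ELISA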
[4] = read-out: Urokinase-type plasminogen activator receptor (uPAR), PLAUR (gene 5329); assay: BSK_CASM3C_uPAR: BioMAP Diversity Plus: CASM3C Assay for Urokinase-type plasminogen activator receptor (uPAR) Biomarker Activity (AID 2283054); details: primary human coronary artery smooth muscle cells; actives raise or lower the signal;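 further: cell-surface uPAR protein level quantified by ELISA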
[5] = read-out: Vascular cell adhesion molecule 1 (VCAM1), VCAM1 (gene 7412); assay: BSK_CASM3C_VCAM1: BioMAP Diversity Plus: CASM3C Assay for Vascular cell adhesion molecule 1 (VCAM1) Biomarker Activity (AID 2283055); details: primary human coronary artery smooth muscle cells; actives raise or lower the signal;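 further: VCAM-1 protein level quantified by ELISA on the cells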
[6] = read-out: Collagen III, COL3A1 (gene 1281); assay: BSK_hDFCGF_CollagenIII: BioMAP Diversity Plus: hDFCGF Assay for Collagen III Biomarker Activity (AID 2283056); details: primary human foreskin fibroblasts; actives raise or lower the signal
How it was run: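 Human foreskin primary fibroblasts were exposed to test chemicals for 24 h, after which collagen III was quantified by ELISA. Activity was fitted bidirectionally against DMSO as negative control and baseline.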

[7] = read-out: Epidermal growth factor receptor (EGFR), EGFR (gene 1956); assay: BSK_hDFCGF_EGFR: BioMAP Diversity Plus: hDFCGF Assay for Epidermal growth factor receptor (EGFR) Biomarker Activity (AID 2283057); details: primary human foreskin fibroblasts; actives raise or lower the signal
How it was run: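 Cell-based multiplexed assay in primary human foreskin fibroblasts. EGFR is read by ELISA 24 h after treatment and compared with DMSO controls.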

[8] = read-out: Interleukin-8 (IL8), CXCL8 (gene 3576); assay: BSK_hDFCGF_IL8: BioMAP Diversity Plus: hDFCGF Assay for Interleukin-8 (IL8) Biomarker Activity (AID 2283058); details: primary human foreskin fibroblasts; actives raise or lower the signal
How it was run: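 hDFCGF human dermal fibroblasts; 24 h chemical exposure; IL-8 by ELISA; bidirectional curve fit vs DMSO baseline; gain or loss of signal scored.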

[9] = BSK_hDFCGF_Proliferation: Cell Proliferation Assessment in the BioMAP Diversity Plus: hDFCGF Assay (AID 2283059); details: primary human foreskin fibroblasts;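 further: curves fitted for both rise and fall of signal versus DMSO baseline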
How it was run: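 Total protein read at 560 nm after 0.1% SRB staining of TCA-fixed human skin fibroblasts, […]. Activity is fitted in both directions relative to DMSO as baseline.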

[10] = read-out: Macrophage colony-stimulating factor (MCSF), CSF1 (gene 1435); assay: BSK_hDFCGF_MCSF: BioMAP Diversity Plus: hDFCGF Assay for Macrophage colony-stimulating factor (MCSF) Biomarker Activity (AID 2283060); details: primary human foreskin fibroblasts; actives raise or lower the signal
How it was run: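 Human foreskin primary fibroblasts were treated with test chemical for 24 h, and M-CSF was then measured by ELISA. Data were fitted bidirectionally against DMSO as the negative control and activity baseline.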

[11] = BSK_hDFCGF_SRB: Viability Assessment in the BioMAP Diversity Plus: hDFCGF Assay (AID 2283061); details: primary human foreskin fibroblasts;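 further: cells exposed to compound for 24 h before the read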
How it was run: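 Human foreskin primary fibroblasts were treated with compound and assessed 24 h after dosing. Total protein was measured by sulforhodamine B staining (0.1% SRB after 10% TCA fixation, 560 nm read) as a cytotoxicity marker, with bidirectional fitting against DMSO baseline.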

[12] = read-out: TIMP metallopeptidase inhibitor 1 (TIMP1), TIMP1 (gene 7076); assay: BSK_hDFCGF_TIMP1: BioMAP Diversity Plus: hDFCGF Assay for TIMP metallopeptidase inhibitor 1 (TIMP1) Biomarker Activity (AID 2283062); details: primary human foreskin fibroblasts; actives raise or lower the signal
How it was run: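 Primary human foreskin fibroblasts in the hDFCGF system were dosed with compound for 24 h, then TIMP-1 was measured by ELISA. Activity was fitted bidirectionally relative to DMSO control; parallel SRB staining assessed cytotoxicity.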

[13] = read-out: Monokine induced gamma interferon (MIG), CXCL9 (gene 4283); assay: BSK_hDFCGF_MIG: BioMAP Diversity Plus: hDFCGF Assay for Monokine induced gamma interferon (MIG) Biomarker Activity (AID 2283063); details: primary human foreskin fibroblasts; actives raise or lower the signal
How it was run: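 ELISA read-out of MIG from primary human dermal fibroblasts 24 h post-dosing. Gain or loss of signal fitted bidirectionally, DMSO as baseline.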

[14] = read-out: Matrix Metallopeptidase 1 (MMP1), MMP1 (gene 4312); assay: BSK_hDFCGF_MMP1: BioMAP Diversity Plus: hDFCGF Assay for Matrix Metallopeptidase 1 (MMP1) Biomarker Activity (AID 2283064); details: primary human foreskin fibroblasts; actives raise or lower the signal
How it was run: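 ELISA read-out of MMP1 from human foreskin fibroblasts (primary skin cells), 24 h post-dose. Gain or loss of signal was fitted bidirectionally versus DMSO negative control; cytotoxicity was checked by SRB in parallel cultures.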

[15] = read-out: Vascular cell adhesion molecule 1 (VCAM1), VCAM1 (gene 7412); assay: BSK_hDFCGF_VCAM1: BioMAP Diversity Plus: hDFCGF Assay for Vascular cell adhesion molecule 1 (VCAM1) Biomarker Activity (AID 2283065); details: primary human foreskin fibroblasts; actives raise or lower the signal;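 on AC50: VCAM-1 protein level quantified by ELISA after 24 h chemical exposure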
How it was run: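 Primary human foreskin fibroblasts (hDFCGF system) were dosed with chemical and VCAM-1 was measured by ELISA 24 h later. Bidirectional curve fitting used DMSO as negative control and activity baseline.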

[16] = read-out: Plasminogen activator inhibitor-1 (PAI1), SERPINE1 (gene 5054); assay: BSK_hDFCGF_PAI1: BioMAP Diversity Plus: hDFCGF Assay for Plasminogen activator inhibitor-1 (PAI1) Biomarker Activity (AID 2283066); details: primary human foreskin fibroblasts; actives raise or lower the signal
How it was run: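 Human skin fibroblast cultures receive chemical for 24 h before PAI-1 is measured by ELISA; signal changes are fitted bidirectionally against DMSO-treated wells.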

[17] = read-out: Intercellular Adhesion Molecule 1 (ICAM1), ICAM1 (gene 3383); assay: BSK_KF3CT_ICAM1: BioMAP Diversity Plus: KF3CT Assay for Intercellular Adhesion Molecule 1 (ICAM1) Biomarker Activity (AID 2283067); details: primary human keratinocytes with fibroblasts; actives raise or lower the signal
How it was run: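 Human keratinocyte plus foreskin fibroblast primary co-culture was exposed to chemical for 24 h. ICAM-1 was then quantified by ELISA, and the data were fit bidirectionally against DMSO as the negative control and baseline.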

[18] = read-out: Interferon-gamma inducible Protein 10 (IP10), CXCL10 (gene 3627); assay: BSK_KF3CT_IP10: BioMAP Diversity Plus: KF3CT Assay for Interferon-gamma inducible Protein 10 (IP10) Biomarker Activity (AID 2283068); details: primary human keratinocytes with fibroblasts; actives raise or lower the signal
How it was run: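 Human keratinocyte plus foreskin fibroblast primary co-culture exposed to test chemical for 24 h; IP-10 measured by ELISA. Concentration-response fitted bidirectionally against DMSO control as baseline.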

[19] = BSK_KF3CT_SRB: Viability Assessment in the BioMAP Diversity Plus: KF3CT Assay (AID 2283069); details: primary human keratinocytes with fibroblasts;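 further: fitted for both signal gain and loss against DMSO baseline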
How it was run: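 SRB read-out at 560 nm (0.1% stain, TCA-fixed cells) gauges overt cytotoxicity in a human skin keratinocyte–fibroblast co-culture 24 h post-dosing. Signal change was fitted bidirectionally relative to DMSO control.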

Measured: AC50

O=S(=O)(O)c1ccc(N=Nc2c(O)ccc3cc(S(=O)(=O)O)ccc23)cc1
inactive: all assays above

c1ccc(C(O[C@@H]2CCCN(CCc3ccc4c(c3)OCO4)C2)c2ccccc2)cc1
active: [6] 5.39 µM | [10] 20 µM | [11] 29 µM | [15] 8.8 µM | [16] 20 µM
not listed: [7] | [9]
inactive: all other assays above

COS(C)(=O)=O
inactive: all assays above

NNC(=O)c1ccncc1
not listed: [14]
inactive: all other assays above

Cc1nccn1-c1ccc(Sc2cccc(C3(C(N)=O)CCOCC3)c2)cc1
active: [5] 14.9 µM | [9] 4.15 µM | [12] 2.1 µM | [13] 6.44 µM | [14] 2.9 µM | [15] 3.25 µM
inactive: all other assays above

OCCNCCO
inactive: all assays above

NC(=O)N(O)[C@@H]1COc2cc(OCc3ccccc3)ccc21
active: [5] 10.2 µM
inactive: all other assays above

S=P(N1CC1)(N1CC1)N1CC1
active: [9] 18.2 µM
inactive: all other assays above

c1ccc2c(c1)-c1cccc3c1c-2cc1ccccc13
active: [14] 6.72 µM
inactive: all other assays above

CC(=O)c1ccccc1
inactive: all assays above

Cc1cccc(O)c1C
inactive: all assays above

CCCCCOC(C)=O
inactive: all assays above

Cc1nc(-c2ccccn2)ncc1C(=O)Nn1cc(C)c2cc(F)ccc21
active: [2] 20 µM
inactive: all other assays above

CCCCCCCCCCCCCCCCOS(=O)(=O)O
inactive: [1] | [2] | [3] | [4] | [5]
active: [6] 18.3 µM | [7] 2.46 µM | [8] 15.5 µM | [9] 5.25 µM | [10] 10.2 µM | [11] 13.7 µM | [12] 18.2 µM | [13] 13.1 µM | [14] 16.6 µM | [15] 5.95 µM | [16] 9.1 µM | [17] 14.9 µM | [18] 11.9 µM | [19] 15.8 µM

Cn1cc[nH]c1=S
inactive: all assays above

CCc1cccc(CC)c1N
inactive: all assays above

OC(CCl)CCl
inactive: all assays above

CC[C@H](C)C(=O)O[C@H]1C[C@H](O)C=C2C=C[C@H](C)[C@H](CC[C@@H](O)C[C@@H](O)CC(=O)O)[C@H]21
active: [2] 15.3 µM
inactive: all other assays above

O=C(O)[C@H](O)[C@@H](O)C(=O)O
inactive: all assays above

OC(O)(C(F)C(O)(O)C(F)(F)F)C(F)(F)F
active: [3] 19 µM and 13.4 µM | [9] 9.21 µM and 7.73 µM | [13] 30 µM and 36.3 µM | [15] 1.12 µM and 13 µM
inactive: all other assays above

CCCC(CCC)C(=O)O
inactive: all assays above

CCCCCCCC1CCC(=O)O1 (stereo unspecified)
inactive: all assays above

FC(F)(F)COC(OCC(F)(F)F)OCC(F)(F)F
inactive: all assays above

NC(=O)NN=Cc1ccc([N+](=O)[O-])o1
active: [9] 27.8 µM
inactive: all other assays above

OC[C@H]1O[C@@](CO)(O[C@H]2O[C@H](CO)[C@@H](O)[C@H](O)[C@H]2O)[C@@H](O)[C@@H]1O
inactive: all assays above

CCn1nc(C)c2c1C(=O)NCC(c1ccc(O)cc1)=N2
active: [4] 8.18 µM | [9] 11 µM | [10] 3.97 µM | [16] 1.14 µM
inactive: all other assays above

Reference: PubChem BioAssay (EPA / NIEHS)
